The source of these data is publication PMC8384837, “Expanding the binding specificity for RNA recognition by a PUF domain”.

Common to all, as to test: yeast three-hybrid, YBZ-1, SC-Leu-His + 0.5 mM 3-AT, 4 days
What all share (details): tags: N-Gal4 AD-HA kept; label: inside an RPR1-promoter hybrid RNA with tandem MS2 sites; ssRNA

For one experiment, the target named is PUM1 PUF domain R4-GYV (Homo sapiens, UniProt Q14671 828-1176, N971G;H972Y;Q975V). In a few lines:
(§1)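 A centromeric plasmid in strain YBZ-1 co-expressed Pumilio-1 PUF domain libraries, randomized at the three base-contacting residues of each repeat, with matching RNA elements; the strain carries a LexA–MS2 coat fusion and a HIS3 reporter. After four days on SC-Leu (input) or SC-Leu-His + 0.5 mM 3-AT (selection), the repeat regions were PCR-amplified and Illumina-sequenced. The interaction score is the log change in variant frequency from input to selection, using log2 and a pseudocount of 1 where absent.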

A further experiment deals with PUM1 PUF domain R4-ANG (Homo sapiens, UniProt Q14671 828-1176, N971A;H972N;Q975G). In outline:
as §1

The next experiment deals with PUM1 PUF domain R3-GCR (Homo sapiens, UniProt Q14671 828-1176, C935G;R936C;Q939R). In a few lines: as §1
The next experiment deals with PUM1 PUF domain R3-RNG (Homo sapiens, UniProt Q14671 828-1176, C935R;R936N;Q939G). In outline:
as §1

The target of another experiment is PUM1 PUF domain R3-RSA (Homo sapiens, UniProt Q14671 828-1176, C935R;R936S;Q939A). In a few lines: as §1
PUM1 PUF domain R3-RSA, sequence (Q14671 828-1176 C935R/R936S/Q939A): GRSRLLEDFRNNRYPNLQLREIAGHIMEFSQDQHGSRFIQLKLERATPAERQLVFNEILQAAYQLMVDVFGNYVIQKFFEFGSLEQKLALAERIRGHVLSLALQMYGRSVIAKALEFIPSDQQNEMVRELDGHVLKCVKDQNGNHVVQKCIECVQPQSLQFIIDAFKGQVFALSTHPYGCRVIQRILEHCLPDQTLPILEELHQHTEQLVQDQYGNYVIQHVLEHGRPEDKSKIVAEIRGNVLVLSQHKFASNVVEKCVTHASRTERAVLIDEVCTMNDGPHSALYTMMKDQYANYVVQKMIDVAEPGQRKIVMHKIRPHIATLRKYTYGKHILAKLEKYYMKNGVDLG
In another experiment the target is T1, PUM1 PUF domain R6-SFC (Homo sapiens, UniProt Q14671 828-1176, N1043S;Y1044F;Q1047C).
T1 sequence: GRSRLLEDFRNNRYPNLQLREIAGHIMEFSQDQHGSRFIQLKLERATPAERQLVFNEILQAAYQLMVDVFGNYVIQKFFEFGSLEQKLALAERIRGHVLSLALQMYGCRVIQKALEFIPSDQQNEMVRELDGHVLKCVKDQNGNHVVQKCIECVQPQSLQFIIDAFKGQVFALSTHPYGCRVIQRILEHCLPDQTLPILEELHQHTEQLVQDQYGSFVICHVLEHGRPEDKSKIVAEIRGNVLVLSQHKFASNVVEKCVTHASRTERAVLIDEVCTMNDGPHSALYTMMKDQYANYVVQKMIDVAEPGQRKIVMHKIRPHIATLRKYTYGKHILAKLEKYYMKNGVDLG
In outline: as §1

In a further experiment the target is PUM1 PUF domain R8-RHQ (Homo sapiens, UniProt Q14671 828-1176, N1122R;Y1123H). In a few lines:
as §1

The target of the next experiment is PUM1 PUF domain R5-AYY (Homo sapiens, UniProt Q14671 828-1176, C1007A;R1008Y;Q1011Y). In a few lines:
as §1

The target in the next experiment is PUM1 PUF domain R3-FRT (Homo sapiens, UniProt Q14671 828-1176, C935F;Q939T). In a few lines:
as §1

PUM1 PUF domain R3-FRT, sequence (Q14671 828-1176 C935F/Q939T): as the sequence (Q14671 828-1176 C935R/R936S/Q939A) above, with R108F, S109R, A112T counted along it
PUM1 PUF domain R5-AYY, sequence (Q14671 828-1176 C1007A/R1008Y/Q1011Y): as the sequence (Q14671 828-1176 C935R/R936S/Q939A) above, with R108C, S109R, A112Q, C180A, R181Y, Q184Y counted along it

Turning to “GGCUAGAACUAGUGGAUCCCCCGGCGCCCGGCGGCUCGAGCCCGGGUAAGUGUACAUAGUCUGCAUGCCGCCGGGCGCCAUGCCUGCAGGUCGACUCUAGAAAACAUG”, the results for the binding signal in the experiment with PUM1 PUF domain R4-GYV and with PUM1 PUF domain R4-ANG were 7.46 log2 enrichment (interaction score) and 3.65 log2 enrichment (interaction score), respectively.
Consider “GGCUAGAACUAGUGGAUCCCCCGGCGCCCGGCGGCUCGAGCCCGGGUAAGUGUAUAUAGUCUGCAUGCCGCCGGGCGCCAUGCCUGCAGGUCGACUCUAGAAAACAUG”, for which the binding signal in the experiment with PUM1 PUF domain R4-ANG is 2.57 log2 enrichment (interaction score).
In the case of “GGCUAGAACUAGUGGAUCCCCCGGCGCCCGGCGGCUCGAGCCCGGGUAAGUGUAAUUAGUCUGCAUGCCGCCGGGCGCCAUGCCUGCAGGUCGACUCUAGAAAACAUG”, the binding signal was 2.22 log2 enrichment (interaction score) with PUM1 PUF domain R3-GCR, 3.75 log2 enrichment (interaction score) with PUM1 PUF domain R3-RNG and 3.54 log2 enrichment (interaction score) in the experiment with PUM1 PUF domain R3-RSA.
For the sequence “GGCUAGAACUAGUGGAUCCCCCGGCGCCCGGCGGCUCGAGCCCGGGUAAGUGUAAAUAGUCUGCAUGCCGCCGGGCGCCAUGCCUGCAGGUCGACUCUAGAAAACAUG”, the binding signal with PUM1 PUF domain R6-SFC is 4.7 log2 enrichment (interaction score); with PUM1 PUF domain R3-GCR, 0.62 log2 enrichment (interaction score); in the experiment with PUM1 PUF domain R4-ANG, 0.25 log2 enrichment (interaction score); with PUM1 PUF domain R8-RHQ, 3.7 log2 enrichment (interaction score); with PUM1 PUF domain R5-AYY it was 3.24 log2 enrichment (interaction score).
On to “GGCUAGAACUAGUGGAUCCCCCGGCGCCCGGCGGCUCGAGCCCGGGUAAGUGUAAGUAGUCUGCAUGCCGCCGGGCGCCAUGCCUGCAGGUCGACUCUAGAAAACAUG”, for which the binding signal is 3.87 log2 enrichment (interaction score) with PUM1 PUF domain R3-GCR and 4.75 log2 enrichment (interaction score) with PUM1 PUF domain R3-FRT.
